This is part of a sample that, as a whole, favours compounds with a hit. Of some 83,000 tested, about 20% had one in any assay.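 Plates (96-well) were seeded with cells, treated with compound at one concentration, and incubated for 48 hours before percent growth was determined.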 The source made the active and inactive calls. How the source made its calls: active means growth percent below 10; inactive means the rest.
What was measured:
Assay in all cases: NCI-60 one-dose screen, 48 h (100 = growth as untreated, 0 = no growth, -100 = all killed)
Conditions in all cases: 10 µM
NCI-H23 lung = tested on: NCI-H23 lung
NCI-H226 lung = tested on: NCI-H226 lung
NCI-H322M lung = tested on: NCI-H322M lung
HOP-62 NSCLC = tested on: HOP-62 NSCLC
NCI-H460 lung = tested on: NCI-H460 lung
HOP-92 NSCLC = tested on: HOP-92 NSCLC
NCI-H522 lung = tested on: NCI-H522 lung
A549/ATCC NSCLC = tested on: A549/ATCC NSCLC
786-0 renal = tested on: 786-0 renal
COLO 205 colon = tested on: COLO 205 colon

Measured: growth

CCOc1ccc(/C=N/NC(=O)Cn2nc(Cc3ccc([N+](=O)[O-])cc3)c3onc(C)c3c2=O)cc1
active: NCI-H226 lung -21.1% | HOP-62 NSCLC -17.3% | NCI-H460 lung -9.53% | HOP-92 NSCLC -44.6% | A549/ATCC NSCLC -23.6% | 786-0 renal -79.7%
inactive: NCI-H23 lung 28.8% | NCI-H322M lung 29.4% | NCI-H522 lung 47.6% | COLO 205 colon 53.7%

O/N=C(\CSc1nnc(-c2c[nH]c3ccccc23)n1-c1ccccc1)c1ccc(Cl)cc1
inactive: NCI-H23 lung 47.3% | NCI-H226 lung 14.3% | NCI-H460 lung 10.5% | NCI-H522 lung 12.4% | A549/ATCC NSCLC 21.5% | 786-0 renal 34.1% | COLO 205 colon 10.2%
active: NCI-H322M lung -49.3% | HOP-62 NSCLC -64.1% | HOP-92 NSCLC -8.42%

COc1ccc2nc(Cl)c(-c3cc(-c4ccccc4)nc(=O)[nH]3)cc2c1
inactive: NCI-H23 lung 57.9% | NCI-H226 lung 60.8% | NCI-H322M lung 78.1% | HOP-62 NSCLC 69.9% | NCI-H460 lung 18% | HOP-92 NSCLC 55.2% | NCI-H522 lung 66.9% | A549/ATCC NSCLC 77.4% | 786-0 renal 57.8% | COLO 205 colon 92.9%

O/N=C(\CSc1nnc(-c2c[nH]c3ccccc23)n1-c1ccccc1)c1ccc(Br)cc1
active: NCI-H226 lung 6.3% | NCI-H322M lung -72.7% | HOP-62 NSCLC -54.8% | NCI-H460 lung -21.9% | HOP-92 NSCLC -11.2% | NCI-H522 lung -29.7% | A549/ATCC NSCLC -18.2% | COLO 205 colon -41.2%
inactive: NCI-H23 lung 14.1% | 786-0 renal 34.7%

CCOC(=O)c1c(CSc2ccccc2)n(C)c2cc(CN(C)C)c(O)c(CN(C)C)c12
inactive: NCI-H23 lung 33.8% | NCI-H226 lung 46.6% | NCI-H322M lung 47.7% | HOP-62 NSCLC 72.2% | NCI-H460 lung 34.6% | HOP-92 NSCLC 32.5% | NCI-H522 lung 62.4% | A549/ATCC NSCLC 49.6% | 786-0 renal 45.3%
active: COLO 205 colon -37.8%

CC(=O)c1ccc(Nc2nc(SC(C)C)nc(-c3ccccc3)c2C#N)cc1
active: NCI-H226 lung -25.1% | HOP-62 NSCLC -27.8% | HOP-92 NSCLC -15.8% | 786-0 renal -56.6%
inactive: NCI-H23 lung 22.4% | NCI-H322M lung 24.2% | NCI-H460 lung 20.2% | NCI-H522 lung 64.6% | A549/ATCC NSCLC 57.3% | COLO 205 colon 74.7%

C=C(c1ccc(OC)c(N)c1)c1cc(C)nc2ccccc12
inactive: NCI-H23 lung 12.3% | NCI-H226 lung 22.8% | NCI-H322M lung 37.8% | HOP-62 NSCLC 30.9% | HOP-92 NSCLC 53.8% | A549/ATCC NSCLC 19.9% | 786-0 renal 22.6%
active: NCI-H460 lung -4.48% | NCI-H522 lung -29.4% | COLO 205 colon -79.8%

COc1ccc(NC(=O)CSc2nnc(-c3ccc4nc(-c5ccc(Cl)cc5)[nH]c4c3)o2)cc1
active: NCI-H23 lung -9.49%
inactive: NCI-H226 lung 80.3% | NCI-H322M lung 45.8% | HOP-62 NSCLC 74.6% | NCI-H460 lung 10.7% | HOP-92 NSCLC 102% | NCI-H522 lung 22.6% | A549/ATCC NSCLC 66% | 786-0 renal 22.5% | COLO 205 colon 96.8%

CCOC(=O)c1sc(N/N=C(\C)c2ccc3c(c2)Nc2ccccc2S3)nc1C
inactive: NCI-H23 lung 13.9% | NCI-H226 lung 34.8% | NCI-H322M lung 45.2% | HOP-62 NSCLC 43.7% | NCI-H522 lung 30.9% | A549/ATCC NSCLC 29.2% | 786-0 renal 33.6%
active: NCI-H460 lung 5.63% | HOP-92 NSCLC -9.2% | COLO 205 colon -42.2%

N#Cc1c(NC(=O)c2ccc(C(F)(F)F)cc2)sc2c1CCC(=O)C2
inactive: NCI-H322M lung 22.3%
active: NCI-H23 lung -56.9% | NCI-H226 lung -21.2% | HOP-62 NSCLC -37.7% | NCI-H460 lung 0.648% | HOP-92 NSCLC -57% | NCI-H522 lung -57.3% | A549/ATCC NSCLC -41.9% | 786-0 renal -8.91% | COLO 205 colon -95.3%

O=C1N/C(=N\c2nccs2)S/C1=C\c1cccs1
inactive: NCI-H23 lung 38.1% | NCI-H226 lung 19.9% | NCI-H322M lung 45.2% | HOP-62 NSCLC 33.6% | NCI-H460 lung 14.7% | HOP-92 NSCLC 68% | NCI-H522 lung 21.2% | A549/ATCC NSCLC 26.8% | 786-0 renal 43.2% | COLO 205 colon 29%

Cn1cc(-c2cc(N)n3nc(-c4c[nH]c5ccc(Br)cc45)cc3n2)c2cc(Br)cnc21
inactive: NCI-H322M lung 11.7%
active: NCI-H23 lung -81.5% | NCI-H226 lung -55.3% | HOP-62 NSCLC -69.2% | NCI-H460 lung 2.27% | HOP-92 NSCLC -63.2% | NCI-H522 lung -72% | A549/ATCC NSCLC -45.8% | 786-0 renal -75% | COLO 205 colon -90.9%

O=C(CSc1nnc(-c2ccc3nc(-c4ccc(Cl)cc4)[nH]c3c2)o1)Nc1ccc(Br)cc1
active: NCI-H23 lung -82.9% | NCI-H226 lung -62.9% | NCI-H322M lung -40.8% | HOP-62 NSCLC -66.9% | NCI-H460 lung -82.7% | HOP-92 NSCLC -11.3% | NCI-H522 lung -67.9% | A549/ATCC NSCLC -54.9% | 786-0 renal -74.9% | COLO 205 colon 0.691%

Clc1cccc(N/N=C/c2c[nH]c3ccccc23)n1
active: HOP-92 NSCLC -10.8%
inactive: NCI-H23 lung 57.3% | NCI-H226 lung 50.7% | NCI-H322M lung 65.9% | HOP-62 NSCLC 46.9% | NCI-H460 lung 28.9% | NCI-H522 lung 16.1% | A549/ATCC NSCLC 56.4% | 786-0 renal 13.7% | COLO 205 colon 37.2%

C=C(C)[C@@H]1CC[C@]2(COP(=O)(OCC)OCC)CC[C@]3(C)[C@H](CC[C@@H]4[C@@](C)(CCCN)[C@H](C(=C)C)CC[C@]43C)[C@@H]12
inactive: NCI-H23 lung 23.3% | NCI-H226 lung 29% | NCI-H322M lung 62.1% | HOP-62 NSCLC 53.5% | HOP-92 NSCLC 25.2% | NCI-H522 lung 19.6% | A549/ATCC NSCLC 21.5% | 786-0 renal 20.4% | COLO 205 colon 29.7%
active: NCI-H460 lung 8.95%

Cc1ccc2nc(COc3ccc(C(=O)NNC(=S)NCCc4ccccc4)cc3)[nH]c2c1
inactive: NCI-H23 lung 17.2% | NCI-H226 lung 47.2% | NCI-H322M lung 51.7% | HOP-62 NSCLC 42.4% | NCI-H460 lung 60.4% | NCI-H522 lung 55% | A549/ATCC NSCLC 104% | 786-0 renal 61% | COLO 205 colon 144%
active: HOP-92 NSCLC 9.55%

COc1cc(OC(F)(F)F)ccc1C(=O)Nc1sc2c(c1C#N)CCC(=O)C2
active: NCI-H522 lung -36.3%
inactive: NCI-H23 lung 54.5% | NCI-H226 lung 87.9% | NCI-H322M lung 97.9% | HOP-62 NSCLC 84.8% | NCI-H460 lung 100% | HOP-92 NSCLC 95.2% | A549/ATCC NSCLC 93.5% | 786-0 renal 97.5% | COLO 205 colon 97.8%

CN1CCN(Cc2ccc(NC(=O)c3cncc(C#Cc4cnc5ccc(N[C@@H]6CCOC6)nn45)c3)cc2C(F)(F)F)CC1
active: NCI-H23 lung -81.3% | NCI-H226 lung -94.9% | NCI-H322M lung -99.2% | HOP-62 NSCLC -75.5% | NCI-H460 lung -30% | HOP-92 NSCLC -82% | NCI-H522 lung -71.6% | A549/ATCC NSCLC -56% | 786-0 renal -77.4% | COLO 205 colon -65.5%

CCCCSc1nc(Nc2ccc(/C(C)=N/NC(N)=S)cc2)c(C#N)c(-c2ccccc2)n1
inactive: NCI-H23 lung 23.7% | NCI-H322M lung 59% | HOP-62 NSCLC 41.1% | NCI-H460 lung 12.1% | NCI-H522 lung 39.6% | A549/ATCC NSCLC 12.8% | COLO 205 colon 59.6%
active: NCI-H226 lung 4.29% | HOP-92 NSCLC -19.7% | 786-0 renal 3.01%

CN1CCN(c2ccc(C(=O)/C=C/c3ccc(OC(F)F)cc3)cc2)CC1
inactive: NCI-H23 lung 27.8% | NCI-H226 lung 27.7% | NCI-H322M lung 70.6% | HOP-62 NSCLC 95.6% | NCI-H460 lung 49.2% | HOP-92 NSCLC 61.6% | NCI-H522 lung 83.5% | A549/ATCC NSCLC 40.2% | 786-0 renal 61.6% | COLO 205 colon 34.8%

Cc1cc(C)cc(Oc2cccc(-c3c(C)nnn3C3CCN(CCN(C)C)CC3)n2)c1
active: NCI-H226 lung 5.11% | HOP-92 NSCLC -9.61% | NCI-H522 lung -15.7% | COLO 205 colon -74%
inactive: NCI-H23 lung 34.5% | NCI-H322M lung 40% | HOP-62 NSCLC 42.5% | NCI-H460 lung 51.1% | A549/ATCC NSCLC 30.3% | 786-0 renal 22.3%

C/C(=C\CSc1ccccc1C(=O)O)CCCC(C)CCCC(C)CCCC(C)C (stereo not given)
inactive: NCI-H23 lung 35.5% | NCI-H226 lung 77.5% | NCI-H322M lung 65.8% | HOP-62 NSCLC 57.6% | NCI-H460 lung 39.6% | HOP-92 NSCLC 71.4% | NCI-H522 lung 23.3% | A549/ATCC NSCLC 41.3% | 786-0 renal 67.3% | COLO 205 colon 87.8%

O=C1Nc2ccc(F)cc2/C1=C/c1cccc(OCc2ccccn2)c1
active: NCI-H522 lung -14.1%
inactive: NCI-H23 lung 58.3% | NCI-H226 lung 49.9% | NCI-H322M lung 77% | HOP-62 NSCLC 78.9% | NCI-H460 lung 36.5% | HOP-92 NSCLC 26.5% | A549/ATCC NSCLC 77.4% | 786-0 renal 56% | COLO 205 colon 98.8%

O=c1[nH]c2ccc(Cl)cc2cc1CSc1ccc(Nc2nccc(-c3ccc4ccccc4c3)n2)cc1
inactive: NCI-H23 lung 81.9% | NCI-H226 lung 50.5% | NCI-H322M lung 95.5% | HOP-62 NSCLC 85.8% | NCI-H460 lung 20.8% | HOP-92 NSCLC 88.1% | NCI-H522 lung 80.5% | A549/ATCC NSCLC 22.7% | 786-0 renal 64.8% | COLO 205 colon 31.8%

C=C(C)[C@@H]1CC[C@]2(C(=O)OC)CC[C@]3(C)[C@H](CC[C@@H]4[C@@]5(C)CC[C@H](N)C(C)(C)[C@@H]5CC[C@]43C)[C@@H]12
active: NCI-H23 lung -94.8% | NCI-H226 lung -89.3% | NCI-H322M lung -96.5% | HOP-62 NSCLC -81.6% | NCI-H460 lung -53.7% | HOP-92 NSCLC -68.9% | NCI-H522 lung -77.8% | A549/ATCC NSCLC -86.9% | 786-0 renal -98% | COLO 205 colon -68.9%

CCN(CC)CCOc1ccc(C(=C(C)c2ccccc2)c2ccc(OCCN(CC)CC)cc2)cc1
active: HOP-62 NSCLC -44.3% | NCI-H460 lung 4.41% | HOP-92 NSCLC -21.3% | NCI-H522 lung 3.11% | 786-0 renal -51.6% | COLO 205 colon -88.2%
inactive: NCI-H23 lung 19.9% | NCI-H226 lung 71% | NCI-H322M lung 31.1% | A549/ATCC NSCLC 15.2%
